# Data as given in PubChem BioAssay (NCI).
# The panel holds about 79,000 compounds, 15% with a hit somewhere; the sample as a whole holds those more often. Values without a mark were called inactive. Active and inactive are the calls of the source. Cut-off read from the data, not from the text of the source: active = growth inhibition above about 70%; inactive = the rest.
# Key:
# [1] = NCI Yeast Anticancer Drug Screen. Data for the sgs1 strain (AID 173);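 note: 0% = growth of vehicle-only control cultures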; conditions: S. cerevisiae sgs1 mutant, stronger effect = higher value
# Procedure, shortened: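 Compounds applied to genetically altered yeast; growth compared with vehicle-treated cultures to give % inhibition.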
# [2] = NCI Yeast Anticancer Drug Screen. Data for the mlh1 rad18 strain (AID 175); conditions: S. cerevisiae mlh1 rad18 strain growth inhibition, stronger effect = higher value
# Procedure, shortened: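 Cells of a genetically altered yeast strain, deficient in DNA damage repair, were treated with compound. Their growth was then compared with that of vehicle-treated cultures to give inhibition.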
# [3] = NCI Yeast Anticancer Drug Screen. Data for the rad18 strain (AID 177); conditions: S. cerevisiae rad18 mutant growth inhibition, stronger effect = higher value
# Procedure, shortened: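 Compounds are applied to a repair-deficient yeast strain, and growth is compared with that of vehicle-treated cultures to give percent inhibition.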
# [4] = NCI Yeast Anticancer Drug Screen. Data for the rad52 strain (AID 147);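 note: 0% = growth of vehicle-treated control cultures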; conditions: S. cerevisiae rad52 mutant growth inhibition, stronger effect = higher value
# Procedure, shortened: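 DNA repair-defective yeast; compound exposure; growth scored against vehicle controls.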
# [5] = NCI Yeast Anticancer Drug Screen. Data for the wt1 strain (AID 149);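 note: 0% = growth of vehicle-treated wt1 cultures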; conditions: S. cerevisiae wt1 strain (SPY 50644) growth inhibition, stronger effect = higher value
# Procedure, shortened: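 The wt1 strain was treated with compounds, and growth was compared with vehicle-treated cultures to give inhibition.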
# [6] = NCI Yeast Anticancer Drug Screen. Data for the rad50EPP+ strain (AID 151);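 note: 0% = growth of vehicle-treated control cultures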; conditions: S. cerevisiae rad50 mutant strain, stronger effect = higher value
# Procedure, shortened: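 rad50EPP+ yeast treated with test compounds. Readout: growth vs vehicle control.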
# [7] = NCI Yeast Anticancer Drug Screen. Data for the mgt1 strain (AID 153); conditions: S. cerevisiae mgt1 mutant growth inhibition, stronger effect = higher value
# Procedure, shortened: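 Growth inhibition relative to vehicle controls was scored for the mgt1 yeast strain after compound exposure.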
# [8] = NCI Yeast Anticancer Drug Screen. Data for the rad50 strain (AID 155);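 note: 0% = growth of vehicle-only cultures of the same strain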; conditions: S. cerevisiae rad50 strain growth inhibition, stronger effect = higher value
# Procedure, shortened: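 Cells are treated with compound, grown, and their growth is then scored against vehicle-only cultures of the same repair-deficient yeast strain.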
# [9] = NCI Yeast Anticancer Drug Screen. Data for the mec2-1 strain (AID 157); conditions: S. cerevisiae mec2-1 strain, stronger effect = higher value
# Procedure, shortened: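 Growth inhibition is read against vehicle-treated controls after compound exposure of the mec2-1 yeast strain, which is defective in DNA damage repair or cell cycle control.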
# [10] = NCI Yeast Anticancer Drug Screen. Data for the rad14 strain (AID 159);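 note: 0% = growth of vehicle-treated control cultures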; conditions: S. cerevisiae rad14 strain growth inhibition, stronger effect = higher value
# Procedure, shortened: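 Readout: yeast growth inhibition, referenced to vehicle-only cultures. Strain bears a defined alteration in DNA damage repair.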
# [11] = NCI Yeast Anticancer Drug Screen. Data for the sgs1 mgt1 strain (AID 161);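 note: 0% = growth of cultures given vehicle only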; conditions: S. cerevisiae sgs1 mgt1 strain, stronger effect = higher value
# Procedure, shortened: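 Growth of a repair-deficient yeast mutant was monitored after compound treatment and expressed as inhibition relative to vehicle-treated cultures.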
# [12] = NCI Yeast Anticancer Drug Screen. Data for the CLN2oe strain (AID 163);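 note: 0% = growth of vehicle-only control cultures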; conditions: S. cerevisiae CLN2oe strain, stronger effect = higher value
# Procedure, shortened: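 Compound-treated yeast; growth vs vehicle ctrl = % inhibition. Genetically altered strain (cell-cycle control).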
# [13] = NCI Yeast Anticancer Drug Screen. Data for the cln2 rad14 strain (AID 165);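 note: 0% = growth equal to vehicle treated cultures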; conditions: S. cerevisiae cln2 rad14 strain, stronger effect = higher value
# Procedure, shortened: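 Growth inhibition, relative to vehicle-treated controls, is the read-out. The test organism is a yeast strain with defined genetic alterations, cln2 rad14.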
# [14] = NCI Yeast Anticancer Drug Screen. Data for the bub3 strain (AID 167); conditions: S. cerevisiae bub3 mutant strain, stronger effect = higher value
# Procedure, shortened: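 Part of a panel of yeast mutants defective in DNA damage repair or cell cycle regulation. Each strain is grown with compound, and inhibition is calculated relative to solvent-treated cultures.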
# [15] = NCI Yeast Anticancer Drug Screen. Data for the wt2 strain (AID 169);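 note: 0% = growth of vehicle-treated yeast cultures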; conditions: S. cerevisiae wt2 strain growth inhibition, stronger effect = higher value
# Procedure, shortened: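 Compound exposure of yeast; growth compared with vehicle controls; inhibition reported.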
# [16] = NCI Yeast Anticancer Drug Screen. Data for the mlh1 strain (AID 171);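 note: 0% = growth of vehicle-treated control cultures of the same strain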; conditions: S. cerevisiae mlh1 strain growth inhibition, stronger effect = higher value
# Procedure, shortened: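 Compounds are applied to a genetically altered yeast strain, and its growth is compared with that of vehicle-treated cultures to give percent inhibition.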
# [17] = at 5.0 µM (retest, dose inferred, filed as 0.5)
# [18] = at 50.0 µM (retest, dose inferred, filed as 5.0)
structure (smiles),measurement,setting,value
N#C/C(=C1C=C(Br)/C(=N\O)C=C\1Cl)c1cccc2ccccc12,growth inhibition,[1]; at 33.0 µM,92% (active)
same,growth inhibition,[1]; at 100.0 µM,95% (active)
same,growth inhibition,[2]; [17],100% (active)
same,growth inhibition,[2]; [18],98% (active)
same,growth inhibition,[2]; at 50.0 µM,89.3% (active)
same,growth inhibition,[3]; at 1.2 µM,0%
same,growth inhibition,[3]; at 3.7 µM,12%
same,growth inhibition,[3]; at 11.0 µM,91% (active)
same,growth inhibition,[3]; at 33.0 µM,89% (active)
same,growth inhibition,[3]; at 100.0 µM,95% (active)
CNc1ccc(Cc2c[nH]c3ccccc23)cc1,growth inhibition,[4]; at 1.2 µM,-20%
same,growth inhibition,[4]; at 3.7 µM,-35%
same,growth inhibition,[4]; at 11.0 µM,-27%
same,growth inhibition,[4]; at 33.0 µM,4%
same,growth inhibition,[4]; at 100.0 µM,22%
same,growth inhibition,[5]; at 1.2 µM,-11%
same,growth inhibition,[5]; at 3.7 µM,-11%
same,growth inhibition,[5]; at 11.0 µM,-17%
same,growth inhibition,[5]; at 33.0 µM,-17%
same,growth inhibition,[5]; at 100.0 µM,-1%
same,growth inhibition,[6]; at 1.2 µM,-36%
same,growth inhibition,[6]; at 3.7 µM,-48%
same,growth inhibition,[6]; at 11.0 µM,-23%
same,growth inhibition,[6]; at 33.0 µM,26%
same,growth inhibition,[6]; at 100.0 µM,39%
same,growth inhibition,[7]; at 1.2 µM,-32%
same,growth inhibition,[7]; at 3.7 µM,-28%
same,growth inhibition,[7]; at 11.0 µM,-32%
same,growth inhibition,[7]; at 33.0 µM,1%
same,growth inhibition,[7]; at 100.0 µM,25%
same,growth inhibition,[8]; at 1.2 µM,-40%
same,growth inhibition,[8]; at 3.7 µM,-48%
same,growth inhibition,[8]; [17],42%
same,growth inhibition,[8]; at 11.0 µM,-41%
same,growth inhibition,[8]; at 33.0 µM,14%
same,growth inhibition,[8]; [18],76% (active)
same,growth inhibition,[8]; at 50.0 µM,89% (active)
same,growth inhibition,[8]; at 100.0 µM,26%
same,growth inhibition,[9]; at 1.2 µM,-28%
same,growth inhibition,[9]; at 3.7 µM,-15%
same,growth inhibition,[9]; [17],56%
same,growth inhibition,[9]; at 11.0 µM,-23%
same,growth inhibition,[9]; at 33.0 µM,-5%
same,growth inhibition,[9]; [18],86% (active)
same,growth inhibition,[9]; at 50.0 µM,67.9%
same,growth inhibition,[9]; at 100.0 µM,8%
same,growth inhibition,[10]; at 1.2 µM,-21%
same,growth inhibition,[10]; at 3.7 µM,-19%
same,growth inhibition,[10]; at 11.0 µM,-18%
same,growth inhibition,[10]; at 33.0 µM,-5%
same,growth inhibition,[10]; at 100.0 µM,-3%
same,growth inhibition,[11]; [17],-13%
same,growth inhibition,[11]; [18],64%
same,growth inhibition,[12]; at 1.2 µM,-8%
same,growth inhibition,[12]; at 3.7 µM,-30%
same,growth inhibition,[12]; at 11.0 µM,-35%
same,growth inhibition,[12]; at 33.0 µM,-19%
same,growth inhibition,[12]; at 100.0 µM,-5%
same,growth inhibition,[13]; [17],27%
same,growth inhibition,[13]; [18],70% (active)
same,growth inhibition,[14]; at 1.2 µM,-8%
same,growth inhibition,[14]; at 3.7 µM,-1%
same,growth inhibition,[14]; [17],15%
same,growth inhibition,[14]; at 11.0 µM,10%
same,growth inhibition,[14]; at 33.0 µM,7%
same,growth inhibition,[14]; [18],89% (active)
same,growth inhibition,[14]; at 100.0 µM,30%
same,growth inhibition,[15]; at 1.2 µM,-17%
same,growth inhibition,[15]; at 3.7 µM,-24%
same,growth inhibition,[15]; at 11.0 µM,-29%
same,growth inhibition,[15]; at 33.0 µM,-5%
same,growth inhibition,[15]; at 100.0 µM,13%
same,growth inhibition,[16]; at 1.2 µM,-35%
same,growth inhibition,[16]; at 3.7 µM,-41%
same,growth inhibition,[16]; at 11.0 µM,-25%
same,growth inhibition,[16]; at 33.0 µM,15%
same,growth inhibition,[16]; at 100.0 µM,27%
same,growth inhibition,[1]; at 1.2 µM,-30%
same,growth inhibition,[1]; at 3.7 µM,-30%
same,growth inhibition,[1]; at 11.0 µM,-31%
same,growth inhibition,[1]; at 33.0 µM,11%
same,growth inhibition,[1]; at 100.0 µM,28%
same,growth inhibition,[2]; [17],35%
same,growth inhibition,[2]; [18],79% (active)
same,growth inhibition,[2]; at 50.0 µM,84.8% (active)
O=C1NC(c2c(Cl)cccc2Cl)Nc2ccccc21 (stereo not given),growth inhibition,[4]; at 1.2 µM,9%
same,growth inhibition,[4]; at 3.7 µM,9%
same,growth inhibition,[4]; at 11.0 µM,12%
same,growth inhibition,[4]; at 33.0 µM,75% (active)
same,growth inhibition,[4]; at 100.0 µM,95% (active)
same,growth inhibition,[5]; at 1.2 µM,-25%
same,growth inhibition,[5]; at 3.7 µM,-26%
same,growth inhibition,[5]; at 11.0 µM,-22%
same,growth inhibition,[5]; at 33.0 µM,52%
same,growth inhibition,[5]; at 100.0 µM,91% (active)
same,growth inhibition,[6]; at 1.2 µM,-12%
same,growth inhibition,[6]; at 3.7 µM,-21%
same,growth inhibition,[6]; at 11.0 µM,-18%
same,growth inhibition,[6]; at 33.0 µM,-14%
same,growth inhibition,[6]; at 100.0 µM,6%
same,growth inhibition,[7]; at 1.2 µM,-14%
same,growth inhibition,[7]; at 3.7 µM,-9%
same,growth inhibition,[7]; at 11.0 µM,5%
same,growth inhibition,[7]; at 33.0 µM,63%
same,growth inhibition,[7]; at 100.0 µM,96% (active)
same,growth inhibition,[8]; at 1.2 µM,12%
same,growth inhibition,[8]; at 3.7 µM,4%
same,growth inhibition,[8]; [17],86% (active)
same,growth inhibition,[8]; at 11.0 µM,10%
same,growth inhibition,[8]; at 33.0 µM,72% (active)
same,growth inhibition,[8]; [18],100% (active)
same,growth inhibition,[8]; at 50.0 µM,83.7% (active)
same,growth inhibition,[8]; at 100.0 µM,91% (active)
same,growth inhibition,[9]; at 1.2 µM,-1%
same,growth inhibition,[9]; at 3.7 µM,-9%
same,growth inhibition,[9]; [17],92% (active)
same,growth inhibition,[9]; at 11.0 µM,-9%
same,growth inhibition,[9]; at 33.0 µM,63%
same,growth inhibition,[9]; [18],100% (active)
same,growth inhibition,[9]; at 50.0 µM,83.7% (active)
same,growth inhibition,[9]; at 100.0 µM,94% (active)
same,growth inhibition,[10]; at 1.2 µM,-44%
same,growth inhibition,[10]; at 3.7 µM,-32%
same,growth inhibition,[10]; at 11.0 µM,-28%
same,growth inhibition,[10]; at 33.0 µM,58%
same,growth inhibition,[10]; at 100.0 µM,89% (active)
same,growth inhibition,[11]; [17],-3%
same,growth inhibition,[11]; [18],87% (active)
same,growth inhibition,[12]; at 1.2 µM,14%
same,growth inhibition,[12]; at 3.7 µM,2%
same,growth inhibition,[12]; at 11.0 µM,-7%
same,growth inhibition,[12]; at 33.0 µM,54%
same,growth inhibition,[12]; at 100.0 µM,93% (active)
same,growth inhibition,[13]; [17],12%
same,growth inhibition,[13]; [18],90% (active)
same,growth inhibition,[14]; at 1.2 µM,4%
same,growth inhibition,[14]; at 3.7 µM,15%
same,growth inhibition,[14]; [17],-1%
same,growth inhibition,[14]; at 11.0 µM,16%
same,growth inhibition,[14]; at 33.0 µM,78% (active)
same,growth inhibition,[14]; [18],87% (active)
same,growth inhibition,[14]; at 100.0 µM,94% (active)
same,growth inhibition,[15]; at 1.2 µM,-28%
same,growth inhibition,[15]; at 3.7 µM,-32%
same,growth inhibition,[15]; at 11.0 µM,-26%
same,growth inhibition,[15]; at 33.0 µM,39%
same,growth inhibition,[15]; at 100.0 µM,89% (active)
same,growth inhibition,[16]; at 1.2 µM,-35%
same,growth inhibition,[16]; at 3.7 µM,-29%
same,growth inhibition,[16]; at 11.0 µM,-40%
same,growth inhibition,[16]; at 33.0 µM,35%
same,growth inhibition,[16]; at 100.0 µM,87% (active)
same,growth inhibition,[1]; at 1.2 µM,-27%
same,growth inhibition,[1]; at 3.7 µM,-33%
same,growth inhibition,[1]; at 11.0 µM,-25%
same,growth inhibition,[1]; at 33.0 µM,41%
same,growth inhibition,[1]; at 100.0 µM,88% (active)
same,growth inhibition,[2]; [17],71% (active)
same,growth inhibition,[2]; [18],100% (active)
same,growth inhibition,[2]; at 50.0 µM,84.5% (active)
same,growth inhibition,[3]; at 1.2 µM,0%
same,growth inhibition,[3]; at 3.7 µM,-2%
same,growth inhibition,[3]; at 11.0 µM,0%
same,growth inhibition,[3]; at 33.0 µM,74% (active)
same,growth inhibition,[3]; at 100.0 µM,93% (active)
